# In PubChem BioAssay (Tox21):
# Activity calls are given as the source filed them. Calls come from the whole dose curve; as a rule, active = well fitted curve in the direction sought with a large enough effect in the repeat runs; inconclusive = weak or mixed curves; inactive = flat fitted curve, though single readings scatter.
# Assay: qHTS assay to test for compound auto fluorescence at 590 nm (red) in HEK293 cells (AID 720679)
# Conditions: red autofluorescence 540/590 nm; series mostly up to 91.3 µM; fluorescence, % of fluorescent control: at the top concentration
# How it was run: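 Using HEK293 cells at 2,000 per well, the screen added 23 nL of each compound after cell attachment and incubated overnight (37C, 5% CO2). The plate reader then captured red-label fluorescence, Ex/Em 540/590nm.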
# % is set by controls: 0 for no effect and ±100 for the full control effect.
Structure (SMILES),"fluorescence, % of fluorescent control",Potency
C=CC(=C)CCC=C(C)C,-0.38% (inactive),–
Cn1cnc2ncnc(N)c21,-0.0178% [at 46 µM] (inactive),–
Cc1cccc(Br)c1,0.181% (inactive),–
CCCCCCCCCC(=O)N(C)C,0.509% [at 95.7 µM] (inactive),–
[O]=[Zr],-0.262% (inactive),–
CC(COC(=O)c1ccccc1)OC(=O)c1ccccc1 (stereo unspecified),-0.0058% (inactive),–
CCOC(=O)COc1ccc(C)cc1,-0.29% (inactive),–
Oc1c(Br)cc(Br)c2cccnc12,-0.109% [at 46 µM] (inactive),–
CCCCOC(=O)C(C)CC (stereo unspecified),-0.778% (inactive),–
CC1CCCNC1 (stereo unspecified),-0.383% (inactive),–
CCC(=O)OCCc1ccccc1,0.289% (inactive),–
O=C(c1ccccc1)c1cc(Cl)ccc1O,-0.0255% (inactive),–
CC1(C)C(=O)N(Br)C(=O)N1Br,-0.106% (inactive),–
O=C(Nc1ccc(Cl)c(Cl)c1)c1cc(Cl)cc(Cl)c1O,-0.0439% (inactive),–
C/C=C/C(=O)Oc1c(CCCCCC(C)C)cc([N+](=O)[O-])cc1[N+](=O)[O-],0.227% (inactive),–
C(=C/c1ccccc1)/c1ccccc1,-0.0534% [at 95.7 µM] (inactive),–
CCc1cccc(C)c1,0.0971% [at 95.7 µM] (inactive),–
NC(=O)c1ccccc1N,0.471% (inactive),–

Structure (SMILES),"fluorescence, % of fluorescent control",Potency
CCCCCCCC/C=C\CCCCCCCC(=O)OCCOC(=O)CCCCCCC/C=C\CCCCCCCC,-0.281% [at 95.7 µM] (inactive),–
CC1=C(/C=C/C(C)=C/C=C/C(C)=C/C(=O)Nc2ccc(O)cc2)C(C)(C)CCC1,–,inactive
CCC(C)(C)c1cc(O)c(C(C)(C)CC)cc1O,-0.206% (inactive),–
Cc1cn[nH]c1,-0.36% [at 46 µM] (inactive),–
O=C(Nc1ccc(Cl)cc1)Nc1ccc(Cl)c(C(F)(F)F)c1,0.149% [at 46 µM] (inactive),–
Cc1c(C(=O)O)cccc1[N+](=O)[O-],-0.213% [at 95.7 µM] (inactive),–
CC(=O)Oc1ccc(C2(c3ccc(OC(C)=O)cc3)Oc3ccccc3NC2=O)cc1,0.0637% [at 46 µM] (inactive),–
CCCCCCCCCCCCCCNCCO,0.236% [at 46 µM] (inactive),–
CCNc1nc(NC(C)CC)nc(OC)n1 (stereo unspecified),-1.01% (inactive),–
ClC/C=C\CCl,0.0443% [at 95.7 µM] (inactive),–
COC(=O)CC#N,0.114% [at 95.7 µM] (inactive),–
O=C(O)c1cccc(Cl)n1,0.0422% (inactive),–
C=CC(C)(CCC=C(C)C)OC(=O)/C=C/c1ccccc1 (stereo unspecified),0.0014% (inactive),–
COC(=O)NCCC[Si](OC)(OC)OC,-0.0423% (inactive),–
O=C(O)CC(=O)O,-0.141% (inactive),–
C1CC(COCC2CO2)CCC1COCC1CO1 (stereo unspecified),0.0375% (inactive),–
CC(C)=C1CC[C@@H](C)CC1=O,-0.142% (inactive),–
CCCCCCCCCCCCCCCC,-0.122% (inactive),–
